In PubChem BioAssay AID1159580 (chemical genetic matrix, 2015):
“And” between values parts separate entries of the source, which are not always exact repeats. Equal values may be shown once. Hit rate of the full screen: of about 5,500 compounds, about 2,000 (36%) were called active. Inconclusive results (about 18%) are left out. Rule as the data show it: active = normalized growth mostly below about 0.91 (no sharp cut-off); inconclusive = no clear call, values can overlap the other calls; inactive = mostly above about 0.92. The list shows a part of the results.

Assay: chemical genetic growth profiling, strain panel (AID 1159580);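 also: tested at 20 µM; growth read once vehicle control cultures reached saturation at 30 °C; 1 = growth at the plate median or of vehicle wells; lower values mean less growth of the strain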
Settings: S. cerevisiae deletion strains, growth OD

Measured: normalized growth

CCn1cc(C(=O)O)c(=O)c2cc3c(cc21)OCO3
inactive: locus YAL013W, strain DEP1, stronger effect = lower value 1.01 | locus YAL021C, strain ccr4, stronger effect = lower value 0.967 | locus YAL026C, strain drs2, stronger effect = lower value 0.982 | locus YAL030W, strain snc1, stronger effect = lower value 0.977 | locus YAL040C, strain CLN3, stronger effect = lower value 0.97 | locus YBL061C, strain skt5, stronger effect = lower value 0.977 | locus YBR009C, strain hhf1, stronger effect = lower value 0.977 | locus YBR021W, strain FUR4, stronger effect = lower value 1.01 | locus YBR023C, strain chs3, stronger effect = lower value 0.957 | locus YBR171W, strain sec66, stronger effect = lower value 0.962 | locus YBR229C, strain ROT2, stronger effect = lower value 1.01 | locus YBR231C, strain swc5, stronger effect = lower value 0.979 | locus YBR279W, strain paf1, stronger effect = lower value 0.977 | locus YCL011C, strain gbp2, stronger effect = lower value 0.974 | locus YCL016C, strain dcc1, stronger effect = lower value 0.988 | locus YCL029C, strain bik1, stronger effect = lower value 0.997 | locus YCL061C, strain MRC1 (second series), stronger effect = lower value 0.991 | locus YCL061C, strain MRC1, stronger effect = lower value 0.971 | locus YCL069W, strain vba3, stronger effect = lower value 0.98 | locus YCR088W, strain abp1, stronger effect = lower value 0.981 | locus YDL005C, strain med2, stronger effect = lower value 0.971 | locus YDL035C, strain GPR1, stronger effect = lower value 1.02 | locus YDL040C, strain nat1, stronger effect = lower value 0.985 | locus YDL074C, strain BRE1, stronger effect = lower value 1.06 | locus YDL101C, strain DUN1, stronger effect = lower value 1.02 | locus YDL134C, strain PPH21, stronger effect = lower value 1 | locus YDL185W, strain tfp1, stronger effect = lower value 0.999 | locus YDL192W, strain arf1, stronger effect = lower value 0.99 | locus YDR001C, strain nth1, stronger effect = lower value 0.979 | locus YDR069C, strain doa4, stronger effect = lower value 0.989 | locus YDR101C, strain arx1, stronger effect = lower value 0.993 | locus YDR137W, strain rgp1, stronger effect = lower value 0.857 | locus YDR150W, strain NUM1, stronger effect = lower value 0.99 | locus YDR159W, strain sac3, stronger effect = lower value 0.996 | locus YDR162C, strain NBP2, stronger effect = lower value 1.01 | locus YDR195W, strain ref2 0.983 | locus YDR297W, strain sur2, stronger effect = lower value 0.98 | locus YDR318W, strain mcm21, stronger effect = lower value 1 | locus YDR334W, strain swr1, stronger effect = lower value 0.955 | locus YDR335W, strain msn5, stronger effect = lower value 0.984 | locus YDR363W, strain ESC2, stronger effect = lower value 0.973 | locus YDR388W, stronger effect = lower value 0.99 | locus YDR392W, strain spt3, stronger effect = lower value 0.914 | locus YDR502C, strain sam2, stronger effect = lower value 1.01 | locus YEL003W, strain gim4, stronger effect = lower value 1 | locus YEL037C, strain rad23, stronger effect = lower value 0.975 | locus YEL061C, strain CIN8 (second series), stronger effect = lower value 0.98 | locus YEL061C, strain CIN8, stronger effect = lower value 1.01 | locus YER002W, strain NOP16, stronger effect = lower value 0.967 | locus YER015W, strain faa2, stronger effect = lower value 0.983 | locus YER016W, strain bim1, stronger effect = lower value 0.993 | locus YER110C, stronger effect = lower value 0.991 | locus YER111C, strain swi4, stronger effect = lower value 0.972 | locus YER155C, strain BEM2 (second series), stronger effect = lower value 0.979 | locus YER155C, strain BEM2, stronger effect = lower value 1.01 | locus YER167W, strain BCK2, stronger effect = lower value 1.01 | locus YFR010W, strain ubp6, stronger effect = lower value 0.97 | locus YGL078C, strain dbp3, stronger effect = lower value 0.99 | locus YGL086W, strain mad1, stronger effect = lower value 1.01 | locus YGL167C, strain pmr1, stronger effect = lower value 0.976 | locus YGL173C, strain kem1, stronger effect = lower value 0.974 | locus YGL227W, strain vid30, stronger effect = lower value 0.978 | locus YGL240W, strain doc1, stronger effect = lower value 0.988 | locus YGL248W, strain PDE1, stronger effect = lower value 1.02 | locus YGL253W, strain hxk2, stronger effect = lower value 0.991 | locus YGR135W, strain pre9, stronger effect = lower value 0.99 | locus YGR229C, strain SMI1, stronger effect = lower value 1.02 | locus YGR252W, strain gcn5, stronger effect = lower value 1 | locus YHR013C, strain ard1, stronger effect = lower value 0.959 | locus YHR027C, strain rpn1, stronger effect = lower value 0.971 | locus YHR030C, strain SLT2, stronger effect = lower value 1.01 and 1.07 | locus YHR079C, strain IRE1 (second series), stronger effect = lower value 0.992 | locus YHR079C, strain IRE1, stronger effect = lower value 1.11 | locus YHR094C, strain hxt1, stronger effect = lower value 0.987 | locus YHR129C, strain ARP1, stronger effect = lower value 1.01 | locus YHR142W, strain chs7, stronger effect = lower value 0.933 | locus YHR200W, strain rpn10, stronger effect = lower value 1 | locus YIL066C, strain RNR3, stronger effect = lower value 1.02 | locus YIL073C, strain SPO22, stronger effect = lower value 0.987 | locus YIL125W, strain kgd1, stronger effect = lower value 0.995 | locus YIR030C, strain dcg1, stronger effect = lower value 0.999 | locus YJL092W, strain hpr5, stronger effect = lower value 0.981 | locus YJL095W, strain BCK1 (second series), stronger effect = lower value 0.983 | locus YJL095W, strain BCK1, stronger effect = lower value 1.03 and 1.04 | locus YJL115W, strain asf1, stronger effect = lower value 0.974 | locus YJL129C, strain trk1, stronger effect = lower value 0.974 | locus YJL134W, strain LCB3, stronger effect = lower value 1.01 | locus YJL154C, strain vps35, stronger effect = lower value 0.969 | locus YJL164C, strain tpk1, stronger effect = lower value 0.997 | locus YJL166W, strain qcr8, stronger effect = lower value 0.969 | locus YJL168C, strain set2, stronger effect = lower value 0.997 | locus YJL187C, strain SWE1 (second series), stronger effect = lower value 1.03 | locus YJL187C, strain SWE1, stronger effect = lower value 0.975 | locus YJR043C, strain POL32, stronger effect = lower value 1.02
